In all, about 96,000 compounds went through this assay and about 19,000 (20%) were called active.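 How the source made its calls: active means blocking of liver enzyme CYP2C9 beyond about 50% at 5 µM (limit read from the data); inactive means the rest.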 Only a sample is shown.
Target: Cytochrome P450 2C9 (Homo sapiens) (UniProt P11712)
Assay: blockers of cytochrome P450 2C9 activity – biochemical, luminescence, ADME assay, primary screen (AID 777)
Conditions: CYP2C9 Supersomes, luciferin-H conversion, at 5 µM, active compounds read high

Chain of Cytochrome P450 2C9 (Homo sapiens) (P11712 whole entry, looked up): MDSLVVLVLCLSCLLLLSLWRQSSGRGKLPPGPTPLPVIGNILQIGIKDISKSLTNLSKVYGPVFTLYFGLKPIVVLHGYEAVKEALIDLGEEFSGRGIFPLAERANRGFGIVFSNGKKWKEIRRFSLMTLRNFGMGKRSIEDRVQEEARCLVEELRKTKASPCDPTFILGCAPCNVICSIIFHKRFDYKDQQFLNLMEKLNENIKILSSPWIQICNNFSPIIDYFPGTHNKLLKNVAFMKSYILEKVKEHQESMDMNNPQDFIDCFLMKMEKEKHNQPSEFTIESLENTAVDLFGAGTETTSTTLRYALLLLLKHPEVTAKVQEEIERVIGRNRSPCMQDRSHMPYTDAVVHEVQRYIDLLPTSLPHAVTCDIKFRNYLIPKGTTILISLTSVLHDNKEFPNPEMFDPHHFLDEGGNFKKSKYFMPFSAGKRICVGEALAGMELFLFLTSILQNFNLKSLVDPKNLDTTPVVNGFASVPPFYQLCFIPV

inhibition, active:
CC(C)CNC(=O)CC(c1ccccc1)c1c(O)ccc2ccccc12 (centres undefined) 71.2%, O=C(CSC1=Nc2ccccc2C2=NC(CC(=O)NCc3ccco3)C(=O)N12)NCc1ccco1 (centres undefined) 65.1%, CCC(c1nnnn1C1CCCC1)N1CCN(C(=O)c2ccco2)CC1 (centres undefined) 84.4%, Cc1ccc2c(c1)-c1c(ssc1=S)C(C)(C)N2C(=O)CN1C(=O)c2ccccc2C1=O 80.6%, Cc1cc(C)n(-c2nc(SCC(=O)N3CCCC3)c3c4c(sc3n2)CCCC4)n1 78.8%, O=C(CC(Cc1ccccc1)C(=O)O)NCCc1ccc2c(c1)OCO2 (centres undefined) 75.5%, CC1(C)NC(=O)N(CCCCSc2ccc(Cl)cc2)C1=O 85.8%, O=S(=O)(O)c1nc2ccccc2n1Cc1ccc(Cl)cc1Cl 74.7%, CC(Oc1ccc2ccccc2c1)C(=O)NNC(=S)NC(=O)c1ccco1 (centres undefined) 85.3%, C=C(C)COc1ccc(-c2n[nH]c(C)c2-c2ccccc2OC)c(O)c1 54.9%, CCOc1ccc(NC(=O)CN(C)CC(=O)Nc2cccc(Cl)c2C)cc1OCC 56.1%, CCc1ccc(CNC(=O)C2CC(=O)N(CCc3ccc(C)cc3)C2)cc1 (centres undefined) 54.1%, O=C(CCS(=O)(=O)c1ccccc1)Nc1nc2c(s1)CCCC2 60.8%, CCN(Cc1ccncc1)C(=O)c1cccc(S(=O)(=O)N2CCOCC2)c1 94.8%, CCSC(C)CC1C/C(=N/O)c2c(C)noc2C1 (centres undefined) 61.3%, Cc1noc(C)c1S(=O)(=O)N1CCCC(C(=O)Nc2nccs2)C1 (centres undefined) 56.5%, Cc1ccc(CNC(=O)COc2ccc(S(=O)(=O)NC(C)C)cc2)cc1 52.7%, CC12CCC(C(=O)N3CCN(c4ncccn4)CC3)(c3nc4ccccc4nc31)C2(C)C (centres undefined) 51.5%, CCOc1cccc(SCc2noc(C(=O)NC(C)C)c2C(=O)O)c1 73.7%, Cc1nn(CC(=O)Nc2nc3ccccc3s2)c(C)c1[N+](=O)[O-] 89.2%

inhibition, inactive:
Cc1nc2c(-c3ccc(F)cc3)c(C)nn2c(C)c1CCC(=O)N1CCN(c2ccccn2)CC1 13.1%, CCOc1ccccc1Nc1nnc(SCc2ccc(C(=O)OC)o2)s1 -73.5%, Cc1cccc(C)c1NC(=O)CCCSc1nnc(-c2ccco2)n1-c1ccccc1 25.6%, CCCC(=O)Nc1ccc(C(=O)NCCCn2ccnc2)cc1 42.1%, C=CCOc1c2ccc(C(=O)N(CC)c3ccc(OC)cc3)cc2nn1C 47.3%, Cc1ccc2oc(=O)c3cnn(CC(=O)N(Cc4ccco4)C4CCCCC4)c3c2c1 19.5%, CCOC(=O)C1CCCN(C(=O)c2cncc(Br)c2)C1 (centres undefined) 33.3%, CCOC(=O)CSc1nnc(CNc2nc(-c3ccccc3)cs2)n1C -2.1%, CCCOc1ccc(Cn2c(O)cc(=O)[nH]c2=O)cc1 -7.9%, O=C(CCN1C(=O)c2ccccc2C1=O)Nc1cccc(F)c1 28.8%, O=C(Nc1ccccc1C(F)(F)F)c1cc(-c2ccc(O)cc2)on1 -234%, Cc1ccc(S(=O)(=O)NCCSC(C)(C)C)cc1 23.6%, CC1CCN(CC(=O)c2c[nH]c3ccccc23)CC1 4.9%, CCC(=O)N1CCc2cc(S(=O)(=O)NC(C(=O)N3CCc4ccccc4C3)C(C)C)ccc21 (centres undefined) 27%, CCCC(=O)C1CCN(Cc2ccccc2)CC1 -8.7%, c1ccc(-c2cc(-c3nnc4sc(-c5ccccn5)nn34)[nH]n2)cc1 -2.3%, COc1cc(OC)c(/C=N/NC(=O)c2ccc([N+](=O)[O-])cc2)cc1Br 1.8%, Cn1c(=NC(=O)CSCC(=O)N2CCOCC2)sc2ccccc21 -13.1%, Cc1cnc(NC(=O)CSc2c(Cl)cccc2Cl)s1 1.4%, COc1ccc(-c2csc3nc(-c4ccccc4F)oc(=O)c23)cc1OC -1.8%, CC(C)c1cc(C(=O)O)on1 -15.7%, COc1ccc(CC(=O)Nc2ccc(-c3nnc(-c4ccccc4)o3)cc2)cc1 19%, O=C(NN1C(=O)C2C3C=CC(C4CC34)C2C1=O)c1ccc(Cl)cc1 (centres undefined) 9.6%, Cc1cccc(OCc2nnc(SCn3nnc4ccccc4c3=O)o2)c1 35.9%, CCOC(=O)N1CCN(C(=O)c2cnc3n(c2=O)CCS3)CC1 -13.7%, O=C(NCCCCCCNC(=O)NCc1ccco1)NCc1ccco1 -11.1%, Cc1cc(C)nc(N(C#N)CC(=O)Nc2ccccc2)n1 7.1%, CCC12CN3CC(CC)(CN(C1)C31C(=O)N(C)c3ccc(C)cc31)C2=O (centres undefined) 3.6%, CC1(C)Cc2c(sc3nc(SCC(=O)NCc4ccccc4)n(-c4ccccc4)c(=O)c23)CS1 -0.2%, O=C(N1CCOCC1)N1CCOCC1 -8.2%, Cn1c(=O)[nH]c(=O)c2c1nc(N1CCCCCC1)n2CC(=O)c1ccccc1 7.5%, Cc1[nH][nH]c(=O)c1N=Nc1ccccc1 25.4%, CC(C)C(=O)Nc1nnc(Sc2ccc(N(C)C)cc2)s1 -3.9%, CC(=O)c1c(N2CCOCC2)nc(=S)n(Cc2ccccc2)c1C 12.5%, Cc1cc2c(cc1C)NC(c1ccccn1)C1=C(CC(C)(C)CC1=O)N2 (centres undefined) -11.2%, CN1c2ccccc2-c2nc3ccccc3n2C1c1ccco1 (centres undefined) 45.9%, Cc1cccc(-n2c(O)c(C=Nc3ccccc3N)c(=O)[nH]c2=O)c1 0.2%, CCc1nn(-c2cc(Oc3cccc4ccccc34)nc(-c3ccccc3)n2)c(N)c1C#N 20%, O=C1CSC(=O)N1CCOCCN1C(=O)CSC1=O 7.2%, COc1ccc(S(=O)(=O)N2CCCC2)c(C)c1C -147%, COc1ccc2nc(NC3=NCN(CC4CCCO4)CN3)nc(C)c2c1 (centres undefined) 1.3%, CC(=O)c1ccc(OCCN2CCOCC2)cc1 9.9%, Cc1cc(Oc2ccccc2)nc(N2CCOCC2)n1 26.5%, CCCC(=O)N=c1sc2cccc(F)c2n1C 14.7%, O=C(NC1CCc2ccccc21)C12CN(Cc3ccccc3)CC1C(c1cccc([N+](=O)[O-])c1)=NO2 (centres undefined) 42.7%, O=C(CN1CCOCC1)Nc1c2c(nc3c1CCC3)CCC2 -11.6%, COC(=O)C(C)n1cnc2c(nnn2-c2cccc(Cl)c2)c1=O (centres undefined) 1.7%, Nc1ccc(-c2sc(N)nc2-c2ccccc2)cc1 12.4%, O=C(OCC(=O)c1cccs1)C1=COCCO1 0.5%, CCOC(=O)CSc1nncc2ccc(OC)c(OC)c12 4.3%, Cc1ccc(C(=O)Nc2ccccc2C(=O)NC2CCCCC2)cc1S(=O)(=O)N1CCOCC1 23.7%, COc1ccc(C2=Nc3cc(C)ccc3OC2)cc1 19.1%, CCC(C)(C)n1nnnc1C(c1ccccc1OC)N1CCSCC1 (centres undefined) 17%, Cc1cc(C)c(C#N)c(SCc2[nH]nc3c2C(c2ccccc2)C(C#N)=C(N)O3)n1 (centres undefined) 18.4%, O=C(NCc1ccco1)C1CCCN(S(=O)(=O)c2cnc[nH]2)C1 (centres undefined) 27.3%, COC(=O)COc1ccc(S(=O)(=O)N2CCOCC2)cc1 -8.2%, O=c1onc(-c2cccs2)n1Cc1ccccc1 4.9%, COC(=O)c1cc(NC(=O)CC2C(=O)NCCN2C(=O)c2ccc(F)cc2)cc(C(=O)OC)c1 (centres undefined) 46.6%, Cc1ccc(-n2nc(N)c3c(=O)oc(N(C)C)nc32)cc1 11.3%, CCC1C(C#N)=C(SC)NC2=C1C(=O)CC(C)(C)C2 (centres undefined) 19%, O=C(CSc1nc2c(cnn2-c2ccc(F)cc2)c(=O)[nH]1)N1CCCCCC1 1.3%, Cc1cc(C)n2nc(C(=O)NC(C)(C)C)nc2n1 -10.2%, O=C(Cc1ccc(S(=O)(=O)N2CCCC2)s1)NC1CCCCCC1 35.1%, CCC(C)n1[nH]c(=O)c2c(C)cc(C)nc21 (centres undefined) 10.8%, N#Cc1c2c(c(-c3ccccc3)[nH]c1=O)CCCC2 -12.7%, Cc1ccccc1OCC(=O)NCC(=O)OCC(=O)c1ccc2ccccc2c1 -61.4%, c1cc(-c2nn[nH]n2)ccc1CN1CCCCC1 -10.5%, O=C(O)CSC(NC(=O)c1cccnc1)(C(F)(F)F)C(F)(F)F 3.1%, CCS(=O)(=O)N1CCCC(C(=O)NCc2ccc(C)cc2)C1 (centres undefined) 6.9%, O=C(c1cccc(S(=O)(=O)N2CCOCC2)c1)N1CCOCC1 -6.1%, O=C(NCCCN1CCOCC1)c1cc2c(s1)CCC2 -6.3%, COc1ccc(Nc2nc(Cl)nc(NCc3ccco3)n2)cc1 5.9%, N#Cc1cccc(CSc2nnc(CCCO)n2-c2ccccc2)c1 11.5%, CCC1CCCCN1CCNS(=O)(=O)c1ccc2c(c1)CCN2C(C)=O (centres undefined) 15.6%, COC(=O)COc1ccc2oc(=O)cc(C)c2c1 -9.3%, CSc1nc(N(C)NC(=O)c2cccc(C)c2)c2ccccc2n1 -0.3%, CCCSc1nsc(N)n1 16.4%, CCOC(=O)N1CCN(C(=O)c2cn(C)c3ccc(S(=O)(=O)N4CCCC4)cc3c2=O)CC1 -6.2%, CCOC(=O)c1cc(NC(=O)c2cccnc2)cc(C(=O)OCC)c1 37.8%

Source: PubChem BioAssay AID777 (Sanford-Burnham Center for Chemical Genomics, 2007)
